Source: PubChem BioAssay (Milwaukee Institute for Drug Discovery)
A selection: hits, their analogues and other compounds. The true share with any hit is near 6.8%.
HCV NS3h FP – blocks HCV NS3 helicase binding to DNA; hit rate 1.6% among 16,000; NS3h Cy5-dT15 DNA binding, fluorescence polarization; inhibition, % at 100 µM; AID 687043;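 active = inhibition above the average over every tested compound plus 3 SD, cut at about 40% in these data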
Cy5 interf NS3h – Cy5 fluorescence interference, HCV helicase counter-screen; hit rate 6% among 16,000; AID 720488; fluorescence interference ratio at 100 µM; Cy5-dT15 DNA with NS3h; actives lie on both sides; signal over control mean, under 1 quenches;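 active = compound fluorescence over control fluorescence at most 0.8, a quencher, or at least a set upper limit, an enhancer; inactive = ratio between 0.8 and the set upper limit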
NS3h confirm – hepatitis C NS3 helicase inhibition, confirmation | inhibition, % at 100 µM | shares compounds with HCV NS3h FP | NS3h binding to Cy5-dT15 DNA, fluorescence polarization | hit rate 20% among 240;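 active = percent inhibition of 50% or more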
SSB-DNA FP CB – E. coli SSB-DNA binding inhibition, NS3h counter-screen. shares compounds with HCV NS3h FP. inhibition, % at 100 µM. hit rate 40% among 240. E. coli SSB binding Cy5-dT15, fluorescence polarization;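 active = inhibition of at least 50%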;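 note: displacers lower Cy5 polarization so higher inhibition means more SSB displaced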
Target sequence (P0AGE0 whole entry, looked up): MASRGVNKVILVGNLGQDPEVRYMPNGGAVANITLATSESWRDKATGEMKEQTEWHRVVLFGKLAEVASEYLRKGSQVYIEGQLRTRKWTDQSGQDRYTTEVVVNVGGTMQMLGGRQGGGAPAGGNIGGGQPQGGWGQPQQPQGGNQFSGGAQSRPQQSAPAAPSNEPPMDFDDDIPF
Cy5 SSB interf – Cy5 fluorescence interference in NS3h counter-screen; fluorescence interference ratio at 100 µM; AID 720487; hit rate 8% among 240; Cy5-dT15/E. coli SSB fluorescence interference; actives lie on both sides; shares compounds with HCV NS3h FP;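 active = fluorescence interference ratio at or above 1.2, signal boosting, or at or below 0.8, signal quenching; inactive = ratio between 0.8 and 1.2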
Cy5 interf conf – confirmation counter-screen for HCV NS3 helicase inhibitors: fluorescence interference | shares compounds with HCV NS3h FP | Cy5-dT15 DNA/NS3h fluorescence interference counterscreen | fluorescence interference ratio at 100 µM, hits read low | hit rate 44% among 240;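 active = fluorescence interference ratio at or below 0.8 quencher or at or above a set limitenhancer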
A number is an active result; – = inactive; · = not tested or not shown.

SMILES | HCV NS3h FP | Cy5 interf NS3h | NS3h confirm | SSB-DNA FP CB | Cy5 SSB interf | Cy5 interf conf
C=CCOc1ccccc1C=C1C(=O)NC(=S)NC1=O | 56 | – | – | 107 | – | –
CCN1C(=O)/C(=C/c2cn(-c3ccccc3)nc2-c2cc3ccccc3oc2=O)SC1=S | – | – | · | · | · | ·
Cc1nc(NC(=O)c2ccccc2)sc1-c1csc(Nc2cccc(C(=O)O)c2)n1 | – | 0.798 | – | – | – | 0.728
O=C1Nc2ccccc2C1(O)C/C(=N\O)c1ccc(Cl)cc1 (stereo unspecified) | – | – | · | · | · | ·
COC(=NS(=O)(=O)c1ccc(Cl)cc1)c1ccccc1 | – | – | · | · | · | ·
COc1ccc(NS(=O)(=O)c2ccc(NC(=S)NC(=O)c3sc4cc(F)ccc4c3Cl)cc2)nn1 | 63 | – | – | – | – | 0.76
C=C(C)C1CC=C(C)/C(=N\NC(=O)c2cccc(C)c2)C1 (stereo unspecified) | – | – | · | · | · | ·
O=C(Oc1ccc(Cl)cc1)c1ccccc1 | 54 | – | 50 | 60 | – | 1.2
COc1cc(/C=C2\C(=O)NC(=O)N(c3cc(C)cc(C)c3)C2=O)cc([N+](=O)[O-])c1O | 60.0 | – | – | 51.5 | – | 0.743
Cc1ccc(N2C(=O)C(Cl)=C(N3CCOCC3)C2=O)c(C)c1 | – | – | – | – | – | 0.756
O=C(Nc1ccc(Oc2ccccc2)cc1)c1ccc([N+](=O)[O-])cc1 | – | – | · | · | · | ·
O=C1NC(=O)N(c2cccc(F)c2)C(=O)/C1=C/c1ccc(OCc2cccc(C(=O)O)c2)cc1 | 41 | – | – | – | – | 0.75
O=C(Nc1cccc(NC(=S)NC(=O)c2ccco2)c1)c1cccc(Cl)c1 | – | – | · | · | · | ·
CCOc1cc(/C=C2/SC(=S)NC2=O)cc(Br)c1OCc1ccc(F)cc1 | 82.6 | – | – | – | – | –
CCc1ccc(C(=O)CC2(O)C(=O)Nc3ccccc32)cc1 (stereo unspecified) | – | – | · | · | · | ·
CCc1cccc(NC2(c3ccccc3)C(=O)c3ccccc3C2=O)c1 | 69 | 0.76 | – | – | – | –
COC(=O)C1=C(C)NC2=C(C(=O)c3ccccc32)C1c1ccc(-c2ccccc2[N+](=O)[O-])o1 (stereo unspecified) | – | – | · | · | · | ·
COc1ccccc1Nc1nc(C(F)(F)F)c(-c2ccccc2)s1 | – | – | · | · | · | ·
COc1ccc(C(=O)Nc2ccccc2C(=O)NC(C(=O)NCc2ccccc2)C(C)C)cc1 (stereo unspecified) | – | – | · | · | · | ·
O=C(Nc1ccc(F)c([N+](=O)[O-])c1)c1cccc(OCc2ccccc2)c1 | – | – | · | · | · | ·
COc1ccc(-c2cc(-c3ccccc3)n[nH]2)c(O)c1 | 42.9 | 1.26 | – | – | – | 0.731
Cc1ccc(-c2cc(NC(=O)c3ccc(F)cc3)n[nH]2)cc1 | – | – | · | · | · | ·
O=C1/C(=C/C(Cl)=C/c2ccc([N+](=O)[O-])cc2)SC(=S)N1c1ccc(O)cc1 | – | – | · | · | · | ·
CCc1nnc(NC(=O)c2ccc3c(c2)OCCO3)s1 | – | – | · | · | · | ·
Cn1c2ccc(CC(N)=O)cc2c2cc(CC(N)=O)ccc21 | 44 | – | – | – | – | –
SMILES | HCV NS3h FP | Cy5 interf NS3h | NS3h confirm | SSB-DNA FP CB | Cy5 SSB interf | Cy5 interf conf
Cc1cc([N+](=O)[O-])ccc1-c1ccc(C(=O)Nc2cc(Cl)cc(Cl)c2)o1 | – | – | · | · | · | ·
O=C1N=c2ccccc2=C1N=Nc1nc(O)c(-c2c(O)[nH]c3ccccc23)s1 | 124.3 | 0.397 | – | – | 0.756 | 0.733
CSc1ccccc1N1C(=O)C=CC1=O | – | – | – | – | – | 0.753
O=C1NC(=S)S/C1=C\c1ccc(Oc2ccc([N+](=O)[O-])cn2)cc1 | – | – | – | – | – | 0.72
C=CCOc1ccc(C=C2C(=O)NC(=S)NC2=O)cc1OC | 82 | – | 51 | 92 | – | 0.77
CC(C)(C)C(O)=Cc1nc2cc([N+](=O)[O-])ccc2[nH]c1=O | – | – | · | · | · | ·
O=C(Nc1cccc(C(F)(F)F)c1)c1nn2c(c1Br)NC(c1cccs1)CC2C(F)(F)F (stereo unspecified) | – | – | · | · | · | ·
COc1ccc(N2C(=O)NC(=O)/C(=C\c3ccc(O)c(Cl)c3)C2=O)cc1 | 46.6 | – | – | – | – | 0.749
O=C1C(=Cc2ccccc2F)C(=O)c2ccccc21 | 60.9 | – | – | – | – | 0.736
CN1C(=O)/C(=C/c2ccccc2F)SC1=S | – | – | · | · | · | ·
CCOC(=O)C1=C(c2ccccc2)N=c2s/c(=C\c3ccc(N(C)C)o3)c(=O)n2C1c1ccc(OC)c(OC)c1 (stereo unspecified) | – | – | · | · | · | ·
Cc1ccc(N2C(=O)NC(=O)/C(=C\c3ccc(-c4ccc([N+](=O)[O-])cc4Cl)o3)C2=O)cc1 | – | – | · | · | · | ·
O=c1/c(=C/c2ccc(-c3ccc(Cl)cc3)o2)sc2nc3ccccc3n12 | – | – | · | · | · | ·
CCCN1C(=O)c2ccccc2NC1c1ccccc1F (stereo unspecified) | – | – | · | · | · | ·
O=C(Nc1ccc(Cl)cc1)Nc1nnc(-c2cccc(F)c2)s1 | – | – | · | · | · | ·
CC(=O)Nc1cc(-c2ccc(Cl)cc2)[nH]n1 | – | 0.67 | · | · | · | ·
O=C(Nc1ccc(-c2nc3ccccc3o2)c(O)c1)c1ccc(-c2cccc(Cl)c2)o1 | – | – | · | · | · | ·
Cc1cc(Br)cc(C)c1NC(=O)COc1ccccc1 | – | – | · | · | · | ·
O=C1ON=C(c2ccccc2)/C1=C\c1ccc(OCc2ccccc2)cc1 | – | – | – | – | – | 0.749
CCOc1ccc(C(=O)Nc2ccc(C)cc2[N+](=O)[O-])cc1Cl | – | – | · | · | · | ·
COc1ccc(CN2C(=O)NC(=O)/C(=C\C=C\c3ccco3)C2=O)cc1 | – | – | · | · | · | ·
O=C(N/C(=C/c1cccs1)c1nc2ccccc2[nH]1)c1ccccc1 | – | – | – | – | – | 0.772
COC(=O)c1cc2nc(-c3ccc(OC)cc3)cc(C(F)(F)F)n2n1 | – | – | · | · | · | ·
CCCCCN(CCCCC)C(=O)c1ccccc1C(=O)Nc1ccccc1 | – | – | · | · | · | ·
O=C(NC(=S)Nc1ccc2oc(-c3cc(I)ccc3Cl)nc2c1)c1ccco1 | – | – | · | · | · | ·
SMILES | HCV NS3h FP | Cy5 interf NS3h | NS3h confirm | SSB-DNA FP CB | Cy5 SSB interf | Cy5 interf conf
COC(=O)c1cc(NC(=O)c2cccc3c(Br)cccc23)cc(C(=O)OC)c1 | – | – | · | · | · | ·
CS(=O)(=O)N(CC(=O)Nc1cccc2ccccc12)c1ccc(Oc2ccccc2)cc1 | – | – | · | · | · | ·
COc1cc(/C=C/C(=O)NCc2ccc3c(c2)OCO3)cc(OC)c1OC | – | – | · | · | · | ·
Cc1ccc(C)c(Nc2cc(C)c(C#N)c3nc4ccccc4n23)c1 | – | – | · | · | · | ·
CCC(=O)Nc1ccc(NC(=O)c2cccc(Cl)c2Cl)cc1 | – | – | · | · | · | ·
O=C(CCC(NC(=O)OCc1ccccc1)C(=O)OCc1ccccc1)Nc1ccccc1 (stereo unspecified) | – | – | · | · | · | ·
COc1ccc(Cl)cc1C(=O)N1CCN(c2ccc([N+](=O)[O-])cc2)CC1 | – | – | · | · | · | ·
O=[N+]([O-])c1ccc(-c2ccc(/C=C/c3ccncc3)o2)cc1 | – | – | · | · | · | ·
O=[N+]([O-])c1c(NC2CC2)ncnc1NC1CC1 | – | – | · | · | · | ·
O=C(/C=C/c1ccc(-c2ccc(Cl)cc2)o1)c1ccc([N+](=O)[O-])cc1 | – | – | · | · | · | ·
Cc1ccc(OC(=O)C23CC4CC(CC(C4)C2)C3)c(C)n1 | – | – | · | · | · | ·
